Source: PubChem BioAssay AID1159580 (chemical genetic matrix, 2015)
Hit rate of the full screen: of about 5,500 compounds, about 2,000 (36%) were called active. Roughly 18% stayed inconclusive and do not appear here. Rule as the data show it: active = normalized growth mostly below about 0.91 (no sharp cut-off); inconclusive = no clear call, values can overlap the other calls; inactive = mostly above about 0.92. Some of the results follow.

Assay: chemical genetic growth profiling, strain panel (AID 1159580);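 also: tested at 20 µM; growth read once vehicle control cultures reached saturation at 30 °C; 1 = growth at the plate median or of vehicle wells; lower values mean less growth of the strain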
Settings: S. cerevisiae deletion strains, growth OD
[1] = locus YAR019C, strain CDC15, stronger effect = lower value
[2] = locus YBL105C, strain PKC1, stronger effect = lower value
[3] = locus YBR135W, strain CKS1, stronger effect = lower value
[4] = locus YBR136W, strain MEC1, stronger effect = lower value
[5] = locus YDL017W, strain CDC7, stronger effect = lower value
[6] = locus YDL101C, strain DUN1, stronger effect = lower value
[7] = locus YDL214C, strain PRR2, stronger effect = lower value
[8] = locus YDR052C, strain DBF4, stronger effect = lower value
[9] = locus YDR054C, strain cdc34, stronger effect = lower value
[10] = locus YDR226W, strain ADK1, stronger effect = lower value
[11] = locus YDR477W, strain SNF1, stronger effect = lower value
[12] = locus YER123W, strain YCK3, stronger effect = lower value
[13] = locus YER133W, strain GLC7, stronger effect = lower value
[14] = locus YFL029C, strain CAK1, stronger effect = lower value
[15] = locus YFR003C, strain YPI1, stronger effect = lower value
[16] = locus YFR019W, strain FAB1, stronger effect = lower value
[17] = locus YFR028C, strain CDC14, stronger effect = lower value
[18] = locus YGR040W, strain KSS1, stronger effect = lower value
[19] = locus YGR052W, strain FMP48, stronger effect = lower value
[20] = locus YGR092W, strain DBF2, stronger effect = lower value
[21] = locus YHR030C, strain SLT2, stronger effect = lower value
[22] = locus YHR079C, strain IRE1, stronger effect = lower value
[23] = locus YHR082C, strain KSP1, stronger effect = lower value
[24] = locus YHR205W, strain SCH9, stronger effect = lower value
[25] = locus YIL147C, strain SLN1, stronger effect = lower value
[26] = locus YJL095W, strain BCK1, stronger effect = lower value
[27] = locus YJL157C, strain FAR1, stronger effect = lower value
[28] = locus YJR066W, strain TOR1 (second series), stronger effect = lower value
[29] = locus YJR066W, strain TOR1, stronger effect = lower value
[30] = locus YKL048C, strain ELM1, stronger effect = lower value
[31] = locus YKL067W, strain YNK1, stronger effect = lower value
[32] = locus YKL101W, strain HSL1, stronger effect = lower value
[33] = locus YKL193C, strain SDS22, stronger effect = lower value
[34] = locus YKL203C, strain TOR2, stronger effect = lower value
[35] = locus YLR113W, strain HOG1, stronger effect = lower value
[36] = locus YLR133W, strain CKI1, stronger effect = lower value
[37] = locus YLR403W, strain SFP1, stronger effect = lower value
[38] = locus YML070W, strain DAK1, stronger effect = lower value
[39] = locus YMR001C, strain CDC5, stronger effect = lower value
[40] = locus YMR205C, strain PFK2 (second series), stronger effect = lower value
[41] = locus YMR277W, strain FCP1, stronger effect = lower value
[42] = locus YNL006W, strain LST8, stronger effect = lower value
[43] = locus YNL020C, strain ARK1, stronger effect = lower value
[44] = locus YNL183C, strain NPR1, stronger effect = lower value
[45] = locus YNL222W, strain SSU72, stronger effect = lower value
[46] = locus YNL307C, strain MCK1 (second series), stronger effect = lower value
[47] = locus YOL078W, strain AVO1, stronger effect = lower value
[48] = locus YOL136C, strain PFK27, stronger effect = lower value
[49] = locus YOR061W, strain CKA2, stronger effect = lower value
[50] = locus YOR119C, strain RIO1, stronger effect = lower value
[51] = locus YOR231W, strain MKK1, stronger effect = lower value
[52] = locus YOR329C, strain SCD5, stronger effect = lower value
[53] = locus YPL031C, strain PHO85, stronger effect = lower value
[54] = locus YPL153C, strain RAD53, stronger effect = lower value
[55] = locus YPL204W, strain HRR25, stronger effect = lower value
[56] = locus YPL209C, strain IPL1, stronger effect = lower value
[57] = locus YPL256C, strain CLN2, stronger effect = lower value
[58] = locus YPR025C, strain CCL1, stronger effect = lower value
[59] = locus YPR106W, strain ISR1, stronger effect = lower value
[60] = strain NNK1, stronger effect = lower value
[61] = strain TSCII, stronger effect = lower value

Measured: normalized growth

COC(=O)/C=C1/OC(c2ccc(OC)cc2)=CC1=O
inactive: [5] 0.968 | [8] 0.981 | [10] 0.923 | [15] 0.98 | [25] 0.978 | [42] 0.989 | [52] 0.988
active: [1] 0.283 | [2] 0.594 | [3] 0.428 | [4] 0.671 | [6] 0.447 | [7] 0.105 | [9] 0.464 | [11] 0.101 | [12] 0.102 | [13] 0.0947 | [14] 0.177 | [16] 0.099 | [17] 0.433 | [18] 0.108 | [19] 0.125 | [20] 0.154 | [21] 0.14 | [22] 0.29 | [23] 0.143 | [24] 0.0277 | [26] 0.124 | [27] 0.121 | [28] 0.102 | [29] 0.15 | [30] 0.402 | [31] 0.0947 | [32] 0.156 | [33] 0.221 | [34] 0.103 | [35] 0.163 | [36] 0.129 | [37] 0.16 | [38] 0.0894 | [39] 0.273 | [40] 0.152 | [41] 0.274 | [43] 0.315 | [44] 0.115 | [45] 0.499 | [46] 0.123 | [47] 0.316 | [48] 0.102 | [49] 0.308 | [50] 0.108 | [51] 0.23 | [53] 0.103 | [54] 0.221 | [55] 0.282 | [56] 0.5 | [57] 0.154 | [58] 0.576 | [59] 0.507 | [60] 0.11 | [61] 0.265

CO/N=C1/CC(C)(C)Cc2c(-c3ccn(C(=O)Nc4cccc(Cl)c4)n3)sc(SC)c21
active: [21] 1.16 [resistant]
inactive: [1] 0.981 | [2] 0.965 | [3] 0.968 | [4] 0.969 | locus YBR160W, strain CDC28, stronger effect = lower value 0.964 | [5] 0.967 | locus YDL028C, strain MPS1, stronger effect = lower value 0.963 | [6] 0.975 | locus YDL108W, strain KIN28, stronger effect = lower value 0.959 | locus YDL132W, strain cdc53, stronger effect = lower value 0.967 | [7] 0.983 | [8] 0.973 | [9] 0.971 | [10] 0.974 | [11] 0.996 | [12] 0.993 | [13] 1 | locus YFL009W, strain cdc4, stronger effect = lower value 0.963 | [14] 0.978 | [15] 0.96 | [16] 1 | [17] 0.969 | [18] 1 | [19] 1.02 | [20] 1 | [22] 1.13 | [23] 1.1 | [24] 0.989 | [25] 0.972 | [26] 1.02 | locus YJL128C, strain PBS2, stronger effect = lower value 0.952 | [27] 0.996 | locus YJR016C, strain ILV3, stronger effect = lower value 0.97 | [28] 1.06 | [29] 1.1 | [30] 0.993 | [31] 0.98 | [32] 0.988 | [33] 0.968 | [34] 1.06 | [35] 0.968 | [36] 0.98 | [37] 1.02 | [38] 0.984 | [39] 0.977 | [40] 0.978 | [41] 0.97 | [42] 0.981 | [43] 0.983 | locus YNL161W, strain CBK1, stronger effect = lower value 0.977 | [44] 1.03 | locus YNL207W, strain RIO2, stronger effect = lower value 0.971 | [45] 0.969 | [46] 0.992 | [47] 0.966 | [48] 0.993 | [49] 0.98 | [50] 1.05 | [51] 0.984 | [52] 0.971 | [53] 1.02 | [54] 1.04 | [55] 1.02 | [56] 0.969 | [57] 1.13 | [58] 0.963 | [59] 0.975 | locus YPR111W, strain DBF20, stronger effect = lower value 0.962 | [60] 0.989 | [61] 0.977
